Drawing on PubChem BioAssay, this text covers fold change, cell count and z-score for 21 compounds.

Experiment [1] is described as follows: sensitizers of A549 cells to miR-34 induction, primary screen, imaging, A549 dox-inducible miR-34, nuclei and caspase counts (AID 1347080). Also: test concentration not given here. The note with it: A549 miR-34 inducible, Hoechst nuclei count, 48 h.
Experiment [2] is described as follows: survival rescue of mitochondrial mutant cells in low glucose, primary screen, MELAS cybrids, Rieske KO mouse fibroblasts, CellTiter-Glo (AID 1508586;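 active = mean z-score across replicates of 1.96 or higher in either the MELAS or the Rieske mutant cell line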;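 also: test concentration not given here; z relative to plate mean and SD of compound and empty wells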). (ATP-based viability assays read luminescence as a measure of living cells.)
Experiment [3] can be described thus: viability rescue of complex I mutant cybrids, primary screen, cell-based, galactose medium, ATP luminescence (AID 1645843;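 active = z-score of at least 1.8 in each of two replicates, scored against plate mean and spread of sample wells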;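 also: positive z means more ATP and so rescue of galactose-driven cybrid death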). The following applies: complex I mutant cybrid cells, 72 h, stronger effect = higher value.
Setting [4] is: stronger effect = lower value, cell number ratio, induced over uninduced.
The mark [5] stands for this setting: measured here: relative caspase fold change +Dox/-Dox.
Setting [6] is: measured here: total cells with miR-34 induction, stronger effect = lower value.
Setting [7] is: measured here: total cells without miR-34 induction.
The mark [8] stands for this setting: MELAS cybrid survival, CellTiter-Glo 48 h, stronger effect = higher value.
[9] abbreviates: Rieske KO mouse fibroblast survival, CellTiter-Glo 72 h.

“And” between values parts separate entries of the source, which are not always exact repeats. Equal entries are not always repeated. The source made the active and inactive calls.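 The calls were made as follows, unless noted: active = compounds whose cell count with miR-34 switched on is under 0.7 times the count with it off; inactive = the rest.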

Turning to `NC(=O)c1c(NC(=O)C2CC2)sc2c1CCCC2`, the values for the fold change in experiment [1] (setting [4]) and in experiment [1] (setting [5]) were 0.825 (inactive) and 0.622, respectively. Also, the figures for the cell count in experiment [1] (setting [6]) and in experiment [1] (setting [7]) were 7330 and 8890, respectively. The z-score was -0.327 (inactive) in experiment [2] (setting [8]), 0.409 in experiment [2] (setting [9]) and 0.65 (inactive) in experiment [3].
Turning to `CCOC(=O)C(CCc1ccccc1)NC(C)C(=O)N1C(C(=O)O)CC2CCCC21` (configuration not stated), the fold change in experiment [1] (setting [4]) is 0.892 (inactive) and 0.893 (inactive); in experiment [1] (setting [5]) it was 1.7 and 1.12. Further, the cell count is 8500 and 7970 in experiment [1] (setting [6]); 9530 and 8920 in experiment [1] (setting [7]). The z-score in experiment [2] (setting [8]) is -0.00441 (inactive); in experiment [2] (setting [9]), 0.321; in experiment [3] it was 0.52 (inactive).
Regarding `CN1CCN(Cc2cccc(-n3cccn3)c2)CC1CCO` (configuration not stated), the values for the fold change in experiment [1] (setting [4]) and in experiment [1] (setting [5]) were 0.861 (inactive) and 3.04, respectively. Further, the cell count is 8640 in experiment [1] (setting [6]) and 10000 in experiment [1] (setting [7]). Also, the z-score in experiment [2] (setting [8]) is -0.56 (inactive); in experiment [2] (setting [9]) it was -0.308; in experiment [3], -0.58 (inactive).
For the compound `CC(C)n1cc(-c2cc(C(=O)N(C)Cc3cccnc3)c3cc(F)ccc3n2)cn1`, the fold change is 0.861 (inactive) in experiment [1] (setting [4]) and 1.63 in experiment [1] (setting [5]). For the same compound, the cell count in experiment [1] (setting [6]) stood at 9060; in experiment [1] (setting [7]) it was 10500. Further, the z-score is -0.238 (inactive) in experiment [2] (setting [8]), 0.816 in experiment [2] (setting [9]) and -0.535 (inactive) in experiment [3].
As for `NS(=O)(=O)c1ccc(CCC(=O)O)cc1`, the fold change in experiment [1] (setting [4]) is 0.881 (inactive); in experiment [1] (setting [5]), 0.214. Moreover, the cell count in experiment [1] (setting [6]) came to 8780; in experiment [1] (setting [7]), 9960. In addition, the z-score in experiment [2] (setting [8]) was 0.234 (inactive); in experiment [2] (setting [9]), -0.0972; in experiment [3], 0.14 (inactive).
`Cc1ncsc1-c1ccn(CC(=O)Nc2ccnn2C2CCCCC2)n1`: the fold change is 0.823 (inactive) in experiment [1] (setting [4]) and 0.676 in experiment [1] (setting [5]). Further, the cell count in experiment [1] (setting [6]) came out at 7140; in experiment [1] (setting [7]), 8680. Further, the z-score was -0.424 (inactive) in experiment [2] (setting [8]), 0.121 in experiment [2] (setting [9]) and -0.57 (inactive) in experiment [3].
As for `COc1ccc2c(C(=O)N(C)Cc3nonc3C)cc(-c3cnn(C)c3)nc2c1`, the figures for the fold change in experiment [1] (setting [4]) and in experiment [1] (setting [5]) were 0.963 (inactive) and 1.42, respectively. Moreover, the cell count in experiment [1] (setting [6]) turned out to be 8090; in experiment [1] (setting [7]) it was 8400. Besides, the z-score in experiment [2] (setting [8]) was -0.189 (inactive); in experiment [2] (setting [9]), -0.423; in experiment [3] it was -0.54 (inactive).
Turning to `CN1CCN(Cc2ccc3nonc3c2)CC1CCO` (configuration not stated), the figures for the fold change in experiment [1] (setting [4]) and in experiment [1] (setting [5]) were 0.893 (inactive) and 1.09, respectively. Also, the cell count in experiment [1] (setting [6]) is 8970; in experiment [1] (setting [7]) it was 10000. The values for the z-score in experiment [2] (setting [8]), in experiment [2] (setting [9]) and in experiment [3] were -0.262 (inactive), -0.13 and -0.35 (inactive), respectively.
Regarding `O=C(O)C(C(=O)O)c1ccccc1`, the fold change in experiment [1] (setting [4]) was 0.911 (inactive); in experiment [1] (setting [5]), 0.169. Further, the cell count was determined as 8920 in experiment [1] (setting [6]) and 9780 in experiment [1] (setting [7]). In addition, the z-score in experiment [2] (setting [8]) is 0.44 (inactive); in experiment [2] (setting [9]) it was -0.084; in experiment [3], 0.49 (inactive).
As to `Nc1nc(-c2ccoc2)c2[nH]cnc2n1`, the values for the fold change in experiment [1] (setting [4]) and in experiment [1] (setting [5]) were 0.933 (inactive) and 1.81, respectively. The cell count in experiment [1] (setting [6]) turned out to be 9520; in experiment [1] (setting [7]), 10200. In addition, the z-score is -0.0543 (inactive) in experiment [2] (setting [8]), -0.319 in experiment [2] (setting [9]) and -0.485 (inactive) in experiment [3].
Take `Cc1nc(C)c(-c2ccnc(N)n2)s1`: the fold change was 0.869 (inactive) in experiment [1] (setting [4]) and 0.21 in experiment [1] (setting [5]). Moreover, the results for the cell count in experiment [1] (setting [6]) and in experiment [1] (setting [7]) were 8060 and 9270, respectively. Further, the z-score in experiment [2] (setting [8]) is 0.483 (inactive); in experiment [2] (setting [9]), -0.306; in experiment [3], -0.255 (inactive).
Regarding `CN(C)CCOc1ccc(C(=C(CCCl)c2ccccc2)c2ccccc2)cc1`, the fold change is 0.778 (inactive) and 1.03 (inactive) in experiment [1] (setting [4]); 1.46 and 0.374 in experiment [1] (setting [5]). Besides, the cell count is 3730 and 7050 in experiment [1] (setting [6]); 4790 and 6850 in experiment [1] (setting [7]). The figures for the z-score in experiment [2] (setting [8]), in experiment [2] (setting [9]) and in experiment [3] were -0.446 (inactive), -0.000629 and -1.88 (inactive), respectively.
As for `COc1ccc(CN(C)C(=O)Nc2nc(C)n(C)n2)c2cccnc12`, the fold change is 0.889 (inactive) in experiment [1] (setting [4]) and 0.916 in experiment [1] (setting [5]). Besides, the cell count in experiment [1] (setting [6]) came out at 8870; in experiment [1] (setting [7]) it was 9980. Also, the z-score in experiment [2] (setting [8]) is 0.16 (inactive); in experiment [2] (setting [9]), -0.562; in experiment [3] it was -0.55 (inactive).
Take `O=c1[nH]c(=O)c2[nH]cnc2[nH]1`: the fold change in experiment [1] (setting [4]) was 0.891 (inactive); in experiment [1] (setting [5]) it was 0.584. For the same compound, the figures for the cell count in experiment [1] (setting [6]) and in experiment [1] (setting [7]) were 8870 and 9950, respectively. For the same compound, the z-score was 0.44 (inactive) in experiment [2] (setting [8]), -0.148 in experiment [2] (setting [9]) and -0.02 (inactive) in experiment [3].
`O=C(O)c1ccc(B(O)O)cc1`: the fold change in experiment [1] (setting [4]) was 0.887 (inactive); in experiment [1] (setting [5]) it was 0.4. Besides, the values for the cell count in experiment [1] (setting [6]) and in experiment [1] (setting [7]) were 8340 and 9400, respectively. Besides, the z-score is 0.638 (inactive) in experiment [2] (setting [8]), 0.194 in experiment [2] (setting [9]) and 0.105 (inactive) in experiment [3].
Take `OC1(CNc2ncnc3nc[nH]c23)C2CC3CC(C2)CC1C3` (configuration not stated): the fold change in experiment [1] (setting [4]) is 0.887 (inactive); in experiment [1] (setting [5]) it was 0.873. The figures for the cell count in experiment [1] (setting [6]) and in experiment [1] (setting [7]) were 8560 and 9650, respectively. Besides, the results for the z-score in experiment [2] (setting [8]), in experiment [2] (setting [9]) and in experiment [3] were -0.357 (inactive), -0.0569 and -0.575 (inactive), respectively.
For the compound `CCCn1cc(-c2ccnc(NC3CCN(Cc4cccnc4)CC3)n2)c(C)n1`, the figures for the fold change in experiment [1] (setting [4]) and in experiment [1] (setting [5]) were 0.82 (inactive) and 2, respectively. The cell count came to 3430 in experiment [1] (setting [6]) and 4180 in experiment [1] (setting [7]). Further, the z-score in experiment [2] (setting [8]) was -0.647 (inactive); in experiment [2] (setting [9]), 0.672; in experiment [3], -0.55 (inactive).
Turning to `c1ccc(-c2ncc(-c3ccn[nH]3)s2)cc1`, the fold change is 0.881 (inactive) in experiment [1] (setting [4]) and 0.808 in experiment [1] (setting [5]). In addition, the cell count was found to be 8010 in experiment [1] (setting [6]) and 9090 in experiment [1] (setting [7]). The z-score in experiment [2] (setting [8]) was 2.65 (active); in experiment [2] (setting [9]), -0.462; in experiment [3], -0.185 (inactive).
`C[C@H](NC(=O)c1cnc(-c2ccccc2)[nH]1)c1ccccc1`: the fold change in experiment [1] (setting [4]) is 0.876 (inactive); in experiment [1] (setting [5]), 2.24. For the same compound, the cell count in experiment [1] (setting [6]) is 7380; in experiment [1] (setting [7]) it was 8420. Besides, the figures for the z-score in experiment [2] (setting [8]), in experiment [2] (setting [9]) and in experiment [3] were 0.341 (inactive), -0.103 and -0.6 (inactive), respectively.
Regarding `COc1ccc(-c2oc3c(CC=C(C)C)c(OC4OC(CO)C(O)C(O)C4O)cc(O)c3c(=O)c2OC2OC(C)C(O)C(O)C2O)cc1` (configuration not stated), the fold change is 0.929 (inactive) and 0.864 (inactive) in experiment [1] (setting [4]); 1.15 and 1.26 in experiment [1] (setting [5]). The cell count in experiment [1] (setting [6]) is 9660 and 9050; in experiment [1] (setting [7]), 10400 and 10500. Moreover, the figures for the z-score in experiment [2] (setting [8]), in experiment [2] (setting [9]) and in experiment [3] were -0.309 (inactive), 0.107 and 0.865 (inactive), respectively.
On to `Cc1cc(NC(=O)Cn2cc(-c3cccc4cccnc34)cn2)n(C)n1`, for which the results for the fold change in experiment [1] (setting [4]) and in experiment [1] (setting [5]) were 0.876 (inactive) and 0.926, respectively. Moreover, the cell count in experiment [1] (setting [6]) is 8830; in experiment [1] (setting [7]), 10100. In addition, the figures for the z-score in experiment [2] (setting [8]), in experiment [2] (setting [9]) and in experiment [3] were -0.478 (inactive), -0.249 and -0.585 (inactive), respectively.
